For seven compounds, growth results are on record in PubChem BioAssay (NCI).

Some test systems named below: DU-145 prostate; K-562 leukemia; MALME-3M melanoma; MDA-MB-231 breast; RXF 393 renal; SF-268 CNS; SF-295 CNS; SF-539 CNS; UACC-257 melanoma; M14 melanoma; HCT-15 colon; HT29 colon; SNB-75 CNS; SNB-19 CNS; U251 CNS; PC-3 prostate; SK-MEL-5 melanoma; UACC-62 melanoma; LOX IMVI melanoma; SK-MEL-28 melanoma.
Experiment in all cases: NCI-60 one-dose screen, 48 h (100 = growth as untreated, 0 = no growth, -100 = all killed)
Holding throughout (details): 10 µM unless noted

SMILES strings stand for the structures. The panel holds about 83,000 compounds, 20% with a hit somewhere; the sample as a whole holds those more often.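 For each line, cells grew in 96-well plates with the test compound present at a single concentration for 48 hours.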 A number with no mark means an inactive call. Active and inactive are the calls of the source. The calls were made as follows: active = growth percent below 10; inactive = the rest.

For `Cc1ccnc(NC(c2ccccc2)c2ccc3cccnc3c2O)c1` (stereo not given), the growth in the assay on DU-145 prostate was 47.8%; with K-562 leukemia, 21.4%; in the assay with MALME-3M melanoma, 62.4%; in the assay on MDA-MB-231 breast it was 48.5%; with RXF 393 renal, 66.9%; in the assay with SF-268 CNS, 34.7%. Further, the growth with SF-295 CNS is 26%; in the assay with SF-539 CNS it was 24.7%; in the assay on UACC-257 melanoma it was 41.7%; in the assay on M14 melanoma, 36.8%; with HCT-15 colon, 27.9%; with HT29 colon, 43.1%. Moreover, the growth in the assay on SNB-75 CNS was 52.2%; with SNB-19 CNS, 40.3%; with U251 CNS, 20.4%; in the assay with PC-3 prostate, 35.3%; in the assay with SK-MEL-5 melanoma, 39.4%; in the assay with UACC-62 melanoma, 26.3%. For the same compound, the growth in the assay with LOX IMVI melanoma was 28.1%; in the assay with SK-MEL-28 melanoma it was 47%.
As to `CCN(CC)CCOc1ccc(-c2nc3cc(Cl)ccc3s2)cc1`, the growth was 12% in the assay on DU-145 prostate; -99.1% (active) with K-562 leukemia; 28.7% with MALME-3M melanoma; -44.8% (active) with MDA-MB-231 breast; 29.8% in the assay on RXF 393 renal; 16.5% in the assay on SF-268 CNS. For the same compound, the growth in the assay with SF-295 CNS is -71.5% (active); in the assay with SF-539 CNS, -15.5% (active); with UACC-257 melanoma, -36.2% (active); in the assay on M14 melanoma, -75.4% (active); with HCT-15 colon it was -71.9% (active); with HT29 colon it was -100% (active). Further, the growth in the assay with SNB-75 CNS is -0.875% (active); in the assay with SNB-19 CNS it was 40.7%; in the assay on U251 CNS, -3.49% (active); in the assay with PC-3 prostate it was 4.44% (active); with SK-MEL-5 melanoma, -38.5% (active); in the assay on UACC-62 melanoma it was -86.9% (active). Moreover, the results for the growth with LOX IMVI melanoma and in the assay on SK-MEL-28 melanoma were -86.5% (active) and -79.7% (active), respectively.
As for `CC1OC(OC2C(OC3CCC4(C)C(CCC5(C)C4CC=C4C6CC(C)(C)CCC6(CO)C(O)CC45C)C3(C)C)OC(C(=O)O)C(OC3OC(COC4OC(CO)C(O)C(O)C4O)C(O)C(O)C3O)C2O)C(O)C(O)C1O` (stereo not given), the growth in the assay with DU-145 prostate is 7.81% (active); with K-562 leukemia, -30.8% (active); with MALME-3M melanoma it was -73% (active); in the assay with MDA-MB-231 breast it was -86.1% (active); in the assay on RXF 393 renal it was -51.2% (active); in the assay with SF-268 CNS, 1.99% (active). Besides, the growth in the assay on SF-295 CNS was -85.2% (active); with SF-539 CNS, -84.5% (active); in the assay with UACC-257 melanoma it was -49.3% (active); with M14 melanoma it was -67.4% (active); with HCT-15 colon, -47.8% (active); with HT29 colon it was -44.6% (active). The growth in the assay on SNB-75 CNS was -84.1% (active); with SNB-19 CNS, -87.6% (active); in the assay on U251 CNS it was -80.4% (active); with PC-3 prostate, -74.3% (active); in the assay with SK-MEL-5 melanoma, -94.3% (active); in the assay with UACC-62 melanoma it was -69.7% (active). The growth in the assay on LOX IMVI melanoma was -69.9% (active); in the assay with SK-MEL-28 melanoma, -79% (active).
Turning to `COc1ccc(N=N/N=c2\sc3cc(OC)ccc3n2C)cc1`, the growth in the assay with DU-145 prostate was 91.8%; with K-562 leukemia, 80.8%; in the assay with MALME-3M melanoma, 109%; in the assay on MDA-MB-231 breast it was 90.5%; with RXF 393 renal, 105%; with SF-268 CNS it was 97.6%. Besides, the growth with SF-295 CNS is 83.3%; in the assay on SF-539 CNS it was 99.4%; in the assay on UACC-257 melanoma it was 80%; with M14 melanoma it was 110%; in the assay with HCT-15 colon, 98.9%; in the assay on HT29 colon, 78.9%. The growth in the assay on SNB-75 CNS was 101%; in the assay with SNB-19 CNS it was 98%; with U251 CNS, 77.7%; in the assay on PC-3 prostate, 77.9%; with SK-MEL-5 melanoma, 84.6%; in the assay with UACC-62 melanoma, 83.1%. Also, the growth with LOX IMVI melanoma is 105%; in the assay on SK-MEL-28 melanoma it was 94%.
For the compound `O=[N+]([O-])c1ccc2c(N=Nc3ccc4ccccc4c3O)c(O)cc(S(=O)(=O)O)c2c1`, the growth in the assay with DU-145 prostate is 104%; in the assay with K-562 leukemia, 96.3%; in the assay with MALME-3M melanoma, 99.9%; with MDA-MB-231 breast it was 74.2%; in the assay with RXF 393 renal it was 97%; in the assay on SF-268 CNS, 72.4%. For the same compound, the growth was 102% with SF-295 CNS; 96.9% in the assay with SF-539 CNS; 99.2% with UACC-257 melanoma; 80.7% in the assay with M14 melanoma; 85.1% in the assay on HCT-15 colon; 104% with HT29 colon. Moreover, the growth with SNB-75 CNS is 105%; in the assay on SNB-19 CNS, 79.7%; in the assay with U251 CNS, 57.7%; with PC-3 prostate, 77.2%; in the assay with SK-MEL-5 melanoma, 85%; in the assay with UACC-62 melanoma, 79.4%. In addition, the growth is 66.2% in the assay with LOX IMVI melanoma and 98.8% with SK-MEL-28 melanoma.
Turning to `CC(C)(C)CC(C)(C)c1ccc(OCCSC(=N)N)cc1`, the growth with DU-145 prostate was 72.4%; in the assay on K-562 leukemia, 0.322% (active); in the assay on MALME-3M melanoma, -0.257% (active); with MDA-MB-231 breast, -7.07% (active); in the assay with RXF 393 renal, 60.8%; in the assay on SF-268 CNS, 55%. For the same compound, the growth was -34.7% (active) with SF-295 CNS; -6.57% (active) in the assay with SF-539 CNS; 76.7% in the assay on UACC-257 melanoma; -48.5% (active) with M14 melanoma; 1.48% (active) in the assay on HCT-15 colon; 2.71% (active) in the assay on HT29 colon. The growth is 77.7% with SNB-75 CNS; 87% with SNB-19 CNS; 12.3% in the assay with U251 CNS; 72.2% in the assay with PC-3 prostate; 27.9% in the assay with SK-MEL-5 melanoma; 66.5% in the assay on UACC-62 melanoma. Moreover, the results for the growth in the assay on LOX IMVI melanoma and in the assay on SK-MEL-28 melanoma were 8.68% (active) and -72.7% (active), respectively.
For `O=C(/C=C\c1ccccc1)N1c2ccccc2CC1c1c[nH]c2ccccc12` (stereo not given), the growth in the assay on DU-145 prostate was 89.7%; in the assay with K-562 leukemia it was 65.9%; in the assay with MALME-3M melanoma it was 85.4%; in the assay on MDA-MB-231 breast, 60.8%; in the assay on RXF 393 renal, 93.4%; in the assay on SF-268 CNS, 75.2%. The growth is 68.7% in the assay with SF-295 CNS; 95.1% in the assay with SF-539 CNS; 88.8% in the assay with UACC-257 melanoma; 71.6% with M14 melanoma; 55.7% with HCT-15 colon; 21.8% in the assay on HT29 colon. Besides, the growth in the assay with SNB-75 CNS was 62.4%; in the assay with SNB-19 CNS, 85.8%; with U251 CNS, 74.1%; in the assay on PC-3 prostate, 53.6%; with SK-MEL-5 melanoma, 87.6%; in the assay with UACC-62 melanoma it was 48.9%. Further, the growth is 67.9% in the assay with LOX IMVI melanoma and 88.8% in the assay with SK-MEL-28 melanoma.
